Experimental findings from the supplement of paper PMC6522484 are described below.

± gives the standard deviation of the averaged measurements.

Assay [1] relates to DLD1. Nature of the assay: cell viability (CellTiter-Glo) relative to plate median (fraction of plate median); higher = more viable cells. Particulars: 5 µM; treatment time 24 h; reporter: 7TFP. The gist of the method: (§1)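 Colorectal cancer lines with stably integrated lentiviral TCF/Wnt firefly luciferase reporters received library compounds at a final 5 µM, 24 h after seeding into 384-well plates, for a 24 h exposure. Reported figures are plate-median-normalised firefly luciferase or CellTiterGlo luminescence per well. They average two independent replicates.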
(In general: Cellular ATP, detected with luciferase, serves as a proxy for viable cell number.)

A further assay relates to HCT116. The assay is described as above. Particulars: 5 µM; treatment time 24 h; reporter: TCF4/Wnt. In outline: as §1
In assay [2] the test system is SW480. The description is as above. The settings on record: 5 µM; treatment time 24 h; reporter: 7TFP. In outline:
as §1

In assay [3] the test system is DLD1. The experiment in a line: TCF/Wnt firefly luciferase reporter signal relative to plate median (fraction of plate median); higher = higher Wnt reporter signal. The settings on record: 5 µM; treatment time 24 h; reporter: 7TFP. In outline:
as §1
(A reporter such as luciferase makes a cellular process visible.)

Assay [4] concerns SW480. Described as above. Particulars: 5 µM; treatment time 24 h; reporter: 7TFP. In outline: as §1

As for `CC(=O)O[C@H]1CC[C@@]2(C)C(=CC[C@@H]3[C@@H]2CC[C@]2(C)C(=O)CC[C@@H]32)C1`, the cell viability was 1.02 ± 0.075 with DLD1 [1], 1.03 ± 0.083 in the assay on HCT116 and 0.983 ± 0.025 with SW480 [2]. Further, the “TCF/Wnt firefly luciferase reporter signal” value in the assay with DLD1 [3] is 0.944 ± 0.028; in the assay with SW480 [4], 1.08 ± 0.092.
`CNC(=O)Oc1ccc2c(c1)[C@]1(C)CCN(C)[C@@H]1N2C`: the cell viability with DLD1 [1] was 0.948 ± 0.0071; in the assay with HCT116, 0.889 ± 0.12; with SW480 [2], 0.966 ± 0.047. For the same compound, the “TCF/Wnt firefly luciferase reporter signal” value was found to be 1.08 ± 0.12 in the assay on DLD1 [3] and 0.989 ± 0.072 with SW480 [4].
As for `Cc1ncc(CNC(=O)N(CCCl)N=O)c(N)n1`, the cell viability in the assay with DLD1 [1] turned out to be 1.02 ± 0.021; in the assay on HCT116 it was 0.98 ± 0.0071; in the assay on SW480 [2], 1.025 ± 0.0071. Moreover, the results for the “TCF/Wnt firefly luciferase reporter signal” value in the assay with DLD1 [3] and with SW480 [4] were 1.01 ± 0.03 and 0.987 ± 0.019, respectively.
On to `C[C@H]1C(=O)O[C@@H]2CCN3CC=C(COC(=O)[C@](C)(O)[C@]1(C)O)[C@H]23`, for which the results for the cell viability in the assay with DLD1 [1], with HCT116 and with SW480 [2] were 1 ± 0.023, 1.04 ± 0.09 and 1.015 ± 0.0071, respectively. Besides, the “TCF/Wnt firefly luciferase reporter signal” value is 0.919 ± 0.035 in the assay on DLD1 [3] and 0.998 ± 0.06 in the assay on SW480 [4].
For `CNC(C)(C)Cc1ccccc1`, the results for the cell viability in the assay on DLD1 [1], with HCT116 and with SW480 [2] were 1.02, 1.01 ± 0.021 and 1.06 ± 0.014, respectively. The “TCF/Wnt firefly luciferase reporter signal” value came out at 1.09 in the assay with DLD1 [3] and 0.932 ± 0.04 in the assay on SW480 [4].
On to `CC(=O)Oc1c2c(c(CC=C(C)C)c3c1C(=O)C1=C[C@@H]4CC5C(C)(C)OC(C/C=C(\C)C(=O)O)(C4=O)[C@@]15O3)OC(C)(CCC=C(C)C)C=C2` (stereo not given in full), for which the cell viability with DLD1 [1] is 0.809 ± 0.046; with HCT116, 0.933 ± 0.047; in the assay on SW480 [2], 0.913 ± 0.08. For the same compound, the “TCF/Wnt firefly luciferase reporter signal” value in the assay with DLD1 [3] came to 0.706 ± 0.067; in the assay with SW480 [4] it was 0.814 ± 0.26.
As for `O=C(O)CF`, the cell viability is 0.951 ± 0.049 in the assay on DLD1 [1], 0.968 ± 0.059 in the assay with HCT116 and 1.035 ± 0.0071 in the assay on SW480 [2]. For the same compound, the “TCF/Wnt firefly luciferase reporter signal” value in the assay with DLD1 [3] was determined as 1.05 ± 0.014; in the assay with SW480 [4], 1.07 ± 0.042.
In the same order, the values of `FC(F)(F)c1cccc(N2CCNCC2)c1` are 1.04 ± 0.13, 1.05 ± 0.086, 1.02 ± 0.014, 0.943 ± 0.015 and 1.02 ± 0.045.
Consider `COc1c2c(c(CC=C(C)C)c3oc(=O)c(-c4ccc(O)cc4)c(O)c13)OC(C)(C)C=C2`, for which the cell viability in the assay with DLD1 [1] was 0.9495 ± 0.0021; in the assay with HCT116, 0.985 ± 0.064; in the assay on SW480 [2], 1.01 ± 0.035. The figures for the “TCF/Wnt firefly luciferase reporter signal” value in the assay on DLD1 [3] and in the assay with SW480 [4] were 0.969 ± 0.016 and 0.985 ± 0.012, respectively.
As to `CN1C[C@H](C(=O)N[C@]2(C)O[C@@]3(O)[C@@H]4CCCN4C(=O)[C@H](Cc4ccccc4)N3C2=O)C=C2c3cccc4[nH]cc(c34)C[C@H]21`, the figures for the cell viability in the assay with DLD1 [1], with HCT116 and in the assay on SW480 [2] were 0.967 ± 0.09, 1.11 ± 0.078 and 1.03 ± 0.042, respectively. In addition, the “TCF/Wnt firefly luciferase reporter signal” value with DLD1 [3] was 1.23 ± 0.25; in the assay on SW480 [4], 1.16 ± 0.078.
On to `C=CCC1(C(C)CCC)C(=O)NC(=S)NC1=O` (stereo not given), for which the cell viability in the assay on DLD1 [1] turned out to be 1.03 ± 0.076; in the assay with HCT116, 1.18 ± 0.23; in the assay on SW480 [2], 0.951 ± 0.0028. Moreover, the “TCF/Wnt firefly luciferase reporter signal” value came out at 1.02 ± 0.035 with DLD1 [3] and 0.794 ± 0.011 in the assay with SW480 [4].
As to `C/C=C/[C@H]1O[C@@](O)([C@@H](C)[C@H](O)[C@H](C)[C@H]2OC(=O)/C(OC)=C/C(C)=C/[C@@H](C)[C@@H](O)[C@@H](C)[C@@H](O)[C@H](C)C/C(C)=C/C=C/[C@@H]2OC)C[C@@H](O[C@H]2C[C@@H](O)[C@H](OC(N)=O)[C@@H](C)O2)[C@@H]1C` [Concanamycin B], the cell viability worked out at 0.935 ± 0.0085 in the assay on DLD1 [1], 0.941 ± 0.011 in the assay on HCT116 and 1.05 ± 0.014 in the assay with SW480 [2]. In addition, the results for the “TCF/Wnt firefly luciferase reporter signal” value with DLD1 [3] and with SW480 [4] were 0.9065 ± 0.0064 and 1.05 ± 0.042, respectively.
In the case of `S=C=NCc1ccccc1`, the cell viability in the assay on DLD1 [1] stood at 0.961 ± 0.053; with HCT116 it was 0.928 ± 0.039; with SW480 [2], 0.959 ± 0.012. Also, the “TCF/Wnt firefly luciferase reporter signal” value was 0.748 ± 0.17 in the assay with DLD1 [3] and 0.822 ± 0.071 in the assay on SW480 [4].
In the case of `CN1CCc2cc3c(cc2[C@H]1[C@@H]1OC(=O)c2c1ccc1c2OCO1)OCO3`, the cell viability worked out at 1.06 ± 0.014 in the assay on DLD1 [1], 1.07 ± 0.13 in the assay on HCT116 and 1.05 ± 0.05 with SW480 [2]. The “TCF/Wnt firefly luciferase reporter signal” value in the assay on DLD1 [3] came out at 0.9 ± 0.011; in the assay on SW480 [4], 1.045 ± 0.0071.
Turning to `CO[C@H]1C[C@H](O[C@H]2CC[C@@]3(C)[C@H](CC[C@@H]4[C@@H]3CC[C@]3(C)[C@@H](C5=CC(=O)OC5)[C@@H](OC(C)=O)C[C@]43O)C2)O[C@@H](C)[C@@H]1O`, the cell viability in the assay on DLD1 [1] turned out to be 1.26 ± 0.028; in the assay with HCT116, 0.486 ± 0.31; in the assay with SW480 [2] it was 1.31 ± 0.13. The results for the “TCF/Wnt firefly luciferase reporter signal” value in the assay on DLD1 [3] and in the assay with SW480 [4] were 0.123 ± 0.13 and 0.171 ± 0.12, respectively.
Turning to `CC[C@@]1(O)C[C@H](O[C@H]2C[C@H](N(C)C)[C@H](O[C@H]3C[C@@H]4O[C@H]5CC(=O)[C@H](C)O[C@H]5O[C@@H]4[C@H](C)O3)[C@H](C)O2)c2c(cc3c(c2O)C(=O)c2c(O)ccc(O)c2C3=O)[C@H]1C(=O)OC` [Cinerubin-B], the figures for the cell viability in the assay on DLD1 [1], with HCT116 and in the assay with SW480 [2] were 1.04 ± 0.12, 0.993 ± 0.067 and 1.01 ± 0.028, respectively. Moreover, the “TCF/Wnt firefly luciferase reporter signal” value with DLD1 [3] amounted to 0.991 ± 0.15; with SW480 [4], 1.07 ± 0.028.
Consider `NC(=O)c1ccc(N)nc1`, for which the cell viability with DLD1 [1] turned out to be 1.1 ± 0.13; in the assay with HCT116, 1.1; with SW480 [2] it was 1.01 ± 0.16. The “TCF/Wnt firefly luciferase reporter signal” value is 1.01 ± 0.067 in the assay with DLD1 [3] and 0.91 ± 0.037 with SW480 [4].
As for `CC(=O)O[C@H]1C[C@@H]2CC[C@@H]3[C@H](CC[C@@]4(C)[C@H]3C[C@H]([N+]3(C)CCCCC3)[C@@H]4OC(C)=O)[C@@]2(C)C[C@@H]1[N+]1(C)CCCCC1`, the cell viability with DLD1 [1] is 0.9865 ± 0.0064; in the assay with HCT116, 1.03 ± 0.062; with SW480 [2], 0.963 ± 0.011. The figures for the “TCF/Wnt firefly luciferase reporter signal” value in the assay with DLD1 [3] and in the assay on SW480 [4] were 1.01 ± 0.093 and 0.9685 ± 0.0078, respectively.
In the same order, the values of `N[C@H](CO)Cc1ccccc1` are 0.998 ± 0.059, 0.982 ± 0.12, 0.981 ± 0.0042, 0.901 ± 0.09 and 0.761 ± 0.19.
On to `CC(Cc1ccc(O)cc1)NCC(O)c1cc(O)cc(O)c1` (stereo not given), for which the cell viability in the assay with DLD1 [1] worked out at 1.04 ± 0.068; with HCT116, 1.1 ± 0.099; with SW480 [2] it was 0.967 ± 0.012. For the same compound, the “TCF/Wnt firefly luciferase reporter signal” value was found to be 0.9645 ± 0.0035 in the assay with DLD1 [3] and 0.945 ± 0.013 in the assay with SW480 [4].
In the same order, the values of `Nc1ccncc1` are 1.025 ± 0.0071, 1.07 ± 0.028, 1 ± 0.1, 1.03 ± 0.054 and 1.13 ± 0.071.
In the same order, the values of `COc1ccc2c(c1OC)C(=O)O[C@@H]2[C@H]1c2cc3c(cc2CCN1C)OCO3` are 1.05 ± 0.042, 1.1 ± 0.078, 1.1 ± 0.035, 1.18 ± 0.05 and 1.04 ± 0.097.
In the case of `C=C[C@@H]1C2=CCOC(=O)C2=CO[C@H]1O[C@@H]1O[C@H](CO)[C@@H](O)[C@H](O)[C@H]1O`, the values for the cell viability with DLD1 [1], with HCT116 and with SW480 [2] were 0.971 ± 0.098, 0.9495 ± 0.0078 and 1.03, respectively. Moreover, the results for the “TCF/Wnt firefly luciferase reporter signal” value in the assay on DLD1 [3] and in the assay with SW480 [4] were 0.923 ± 0.12 and 0.926 ± 0.034, respectively.
For `COc1cc(O)c2c(=O)oc3cc(O)cc(C)c3c2c1` [Alternariol-9-methylether], the cell viability in the assay on DLD1 [1] turned out to be 0.979 ± 0.044; in the assay with HCT116, 1.03 ± 0.073; in the assay with SW480 [2], 1.01 ± 0.042. Moreover, the “TCF/Wnt firefly luciferase reporter signal” value in the assay with DLD1 [3] worked out at 0.946 ± 0.1; in the assay with SW480 [4], 1.06 ± 0.064.
For `Cc1cc(O)cc2oc(=O)c3c(O)cc(O)cc3c12` [Alternariol], the cell viability amounted to 0.914 ± 0.017 in the assay on DLD1 [1], 0.919 ± 0.013 with HCT116 and 1.01 ± 0.03 with SW480 [2]. In addition, the “TCF/Wnt firefly luciferase reporter signal” value is 0.861 ± 0.12 in the assay on DLD1 [3] and 0.992 ± 0.097 in the assay with SW480 [4].
Turning to `CC(C)(C#N)O[C@@H]1O[C@H](CO)[C@@H](O)[C@H](O)[C@H]1O`, the cell viability with DLD1 [1] turned out to be 0.945 ± 0.078; in the assay with HCT116 it was 1.06 ± 0.014; in the assay on SW480 [2], 0.992 ± 0.0014. Also, the figures for the “TCF/Wnt firefly luciferase reporter signal” value with DLD1 [3] and in the assay with SW480 [4] were 0.953 ± 0.036 and 0.933 ± 0.036, respectively.
As for `COc1cccc(C2(O)CCCCC2CN(C)C)c1` (stereo not given), the figures for the cell viability in the assay with DLD1 [1], in the assay on HCT116 and in the assay with SW480 [2] were 0.997 ± 0.019, 1.03 ± 0.047 and 1 ± 0.036, respectively. Moreover, the entries for the “TCF/Wnt firefly luciferase reporter signal” value in the assay with DLD1 [3] and in the assay with SW480 [4] were 1.09 ± 0.057 and 1.09 ± 0.021, respectively.
